In PubChem BioAssay (Tox21):
Inconclusive results are not listed. A call without a number means that no potency is given here. A number with no mark means an inactive call. Calls of active or inactive are those of the source. Calls follow the shape of the dose curve; as a rule, active = well fitted cell-killing curve with a large enough effect in the repeat runs; inconclusive = weak or mixed curves, or effect the other way; inactive = flat fitted curve, though single readings scatter.

Assays:
[1] = cAMP Responsive Elements (CRE) small molecule antagonists, cell-based qHTS assay: qHTS cell viability counter screen (AID 2060913); also: nearly all actives have a fitted effect of over 40% in size
Method in brief: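 Cytotoxicity read in the same wells as the CRE-bla HEK293T antagonist assay: after 3 h compound with 0.25 uM NKH477 final and 2 h beta-lactamase substrate, CellTiter-Glo luminescence measured.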

[2] = cAMP Responsive Elements (CRE) small molecule agonists, cell-based qHTS assay: qHTS cell viability counter screen (AID 2060914);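 also: viability read after 3 h of compound exposure; nearly all actives have a fitted effect of over 50% in size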
Method in brief: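 CRE-bla HEK293T cells in 10% dialyzed FBS medium were exposed to compounds for 3 h at 37C after 18 h plating. CellTiter-Glo was then added in the same wells, and luminescence was read after 30 min at room temperature.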

Row | SMILES | viability change, negative = cytotoxic [1] | activity change, negative = cytotoxicity [2] | Potency [1] | Potency [2]
1 | Cc1cccn2c(=O)c(-c3nnn[nH]3)cnc12 | -1.68% [at 18.9 µM] | -13.9% [at 18.9 µM] |  | 
2 | CNC1CCCN(c2c(F)cc3c(=O)c(C(=O)O)cn(C4CC4)c3c2OC)C1 (stereo unspecified) |  |  | inactive | inactive
3 | Fc1ccccc1 |  |  | inactive | inactive
4 | O=C(O)[C@H](O)[C@@H](O)[C@H](O)[C@H](O)CO |  |  | inactive | inactive
5 | C=C(C)[C@H]1CC=C(C)C(=O)C1 |  |  | inactive | inactive
6 | COC(=O)c1ccc(C(=O)O)cc1 |  |  | inactive | inactive
7 | Cc1cc(C)c(C(=O)O)c(C)c1 |  |  | inactive | inactive
8 | CO[C@@H]1[C@H](OC(=O)/C=C/C=C/C=C/C=C/C(=O)O)CC[C@]2(CO2)[C@H]1[C@@]1(C)O[C@@H]1CC=C(C)C |  |  | inactive | inactive
